Experimental data reported in the supplement of paper PMC8728848.
This excerpt belongs to a sample that is enriched for the strongest signals.

Columns and labels:
Assay in all cases: glycan array binding signal (z-score within array); higher = stronger binding
Conditions in all cases: glycan notation: IUPAC condensed, linker removed
[1] = biological target: Fuc(a1-2)Gal(b1-3)GalNAc(a1-3)[Fuc(a1-2)]Gal(b1-4)GlcNAc
Summary of the method: (§1)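 Columns mapping to the same glycan were averaged after glycan names were converted to IUPAC-condensed notation. The data come from 3228 arrays in the Consortium for Functional Glycomics database, limited to those with an available protein sequence. Binding is reported as a within-array Z-score averaged across arrays of one protein sequence and across linkers.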

[2] = biological target: Fuc(a1-2)Gal(b1-3)GlcNAc(b1-2)Man(a1-3)[Fuc(a1-2)Gal(b1-3)GlcNAc(b1-2)Man(a1-6)]Man(b1-4)GlcNAc(b1-4)GlcNAc
Summary of the method: as §1

[3] = biological target: Fuc(a1-2)Gal(b1-4)GlcNAc(b1-2)Man(a1-3)[Fuc(a1-2)Gal(b1-4)GlcNAc(b1-2)Man(a1-6)]Man(b1-4)GlcNAc(b1-4)GlcNAc
Summary of the method: as §1

[4] = biological target: Fuc(a1-2)Gal(b1-4)GlcNAc(b1-3)Gal(b1-4)GlcNAc(b1-3)Gal(b1-4)GlcNAc
Summary of the method: as §1

[5] = biological target: Fuc(a1-2)Gal6S(b1-3)GlcNAc6S
Summary of the method: as §1

[6] = biological target: Gal(a1-3)Gal(b1-4)[Fuc(a1-3)]GlcNAc(b1-2)Man(a1-3)[Gal(a1-3)Gal(b1-4)[Fuc(a1-3)]GlcNAc(b1-2)Man(a1-6)]Man(b1-4)GlcNAc(b1-4)GlcNAc
Summary of the method: as §1

[7] = biological target: Gal(a1-4)Gal(b1-4)Glc
Summary of the method: as §1

[8] = biological target: Gal(a1-4)Gal(b1-4)GlcNAc(b1-2)Man(a1-3)[Gal(a1-4)Gal(b1-4)GlcNAc(b1-2)Man(a1-6)]Man(b1-4)GlcNAc(b1-4)GlcNAc
Summary of the method: as §1

[9] = biological target: Gal(b1-3)Gal(b1-4)GlcNAc
Summary of the method: as §1

[10] = biological target: Gal(b1-3)GalNAc(a1-3)[Fuc(a1-2)]Gal(b1-4)Glc
Summary of the method: as §1

[11] = biological target: Gal(b1-4)Glc6S
Summary of the method: as §1

[12] = biological target: Gal(b1-4)GlcNAc(b1-2)Man(a1-3)[Gal(b1-4)GlcNAc(b1-2)Man(a1-6)]Man(b1-4)GlcNAc(b1-4)GlcNAc
Summary of the method: as §1

[13] = biological target: Gal(b1-4)GlcNAc(b1-2)[Gal(b1-4)GlcNAc(b1-4)]Man(a1-3)[Gal(b1-4)GlcNAc(b1-2)Man(a1-6)]Man(b1-4)GlcNAc(b1-4)GlcNAc
Summary of the method: as §1

[14] = biological target: Gal(b1-4)GlcNAc(b1-2)[Gal(b1-4)GlcNAc(b1-6)]Man(a1-6)[GlcNAc(b1-4)][Gal(b1-4)GlcNAc(b1-2)[Gal(b1-4)GlcNAc(b1-4)]Man(a1-3)]Man(b1-4)GlcNAc(b1-4)[Fuc(a1-6)]GlcNAc
Summary of the method: as §1

[15] = biological target: Gal(b1-4)GlcNAc(b1-3)Gal(b1-4)GlcNAc(b1-3)Gal(b1-4)GlcNAc(b1-2)Man(a1-3)[Gal(b1-4)GlcNAc(b1-3)Gal(b1-4)GlcNAc(b1-3)Gal(b1-4)GlcNAc(b1-2)Man(a1-6)]Man(b1-4)GlcNAc(b1-4)[Fuc(a1-6)]GlcNAc
Summary of the method: as §1

[16] = biological target: Gal(b1-4)GlcNAc(b1-3)Gal(b1-4)GlcNAc(b1-3)Gal(b1-4)GlcNAc(b1-2)[Gal(b1-4)GlcNAc(b1-3)Gal(b1-4)GlcNAc(b1-3)Gal(b1-4)GlcNAc(b1-6)]Man(a1-6)[Gal(b1-4)GlcNAc(b1-3)Gal(b1-4)GlcNAc(b1-3)Gal(b1-4)GlcNAc(b1-2)Man(a1-3)]Man(b1-4)GlcNAc(b1-4)[Fuc(a1-6)]GlcNAc
Summary of the method: as §1

[17] = biological target: Gal(b1-4)GlcNAc(b1-3)Gal(b1-4)GlcNAc(b1-3)Gal(b1-4)GlcNAc(b1-3)Gal(b1-4)GlcNAc(b1-3)Gal(b1-4)GlcNAc(b1-2)[Gal(b1-4)GlcNAc(b1-3)Gal(b1-4)GlcNAc(b1-3)Gal(b1-4)GlcNAc(b1-3)Gal(b1-4)GlcNAc(b1-3)Gal(b1-4)GlcNAc(b1-6)]Man(a1-6)[Gal(b1-4)GlcNAc(b1-3)Gal(b1-4)GlcNAc(b1-3)Gal(b1-4)GlcNAc(b1-3)Gal(b1-4)GlcNAc(b1-3)Gal(b1-4)GlcNAc(b1-2)Man(a1-3)]Man(b1-4)GlcNAc(b1-4)[Fuc(a1-6)]GlcNAc
Summary of the method: as §1

[18] = biological target: Gal(b1-4)GlcNAc(b1-3)Gal(b1-4)GlcNAc(b1-6)[Gal(b1-3)]GalNAc
Summary of the method: as §1

[19] = biological target: Gal(b1-4)GlcNAc(b1-3)Gal(b1-4)[Fuc(a1-3)]GlcNAc(b1-3)Gal(b1-4)[Fuc(a1-3)]GlcNAc
Summary of the method: as §1

[20] = biological target: Gal(b1-4)GlcNAc(b1-3)GalNAc
Summary of the method: as §1

[21] = biological target: Gal3S(b1-3)GalNAc
Summary of the method: as §1

[22] = biological target: Gal3S(b1-3)[Fuc(a1-4)]GlcNAc
Summary of the method: as §1

[23] = biological target: Gal3S(b1-4)[Fuc(a1-3)]Glc6S
Summary of the method: as §1

[24] = biological target: Gal3S4S(b1-4)GlcNAc
Summary of the method: as §1

[25] = biological target: Glc(b1-6)Glc
Summary of the method: as §1

[26] = biological target: GlcNAc(a1-4)Gal(b1-4)GlcNAc(b1-3)Gal(b1-4)Glc
Summary of the method: as §1

[27] = biological target: GlcNAc(b1-3)Gal
Summary of the method: as §1

[28] = biological target: GlcNAc(b1-3)[GlcNAc(b1-4)][GlcNAc(b1-6)]GlcNAc
Summary of the method: as §1

[29] = biological target: Man(a1-3)[Man(a1-6)]Man(a1-6)[Man(a1-3)]Man(b1-4)GlcNAc(b1-4)GlcNAc
Summary of the method: as §1

[30] = biological target: Neu5Ac(a2-3)Gal(b1-3)GlcNAc(b1-2)Man
Summary of the method: as §1

[31] = biological target: Neu5Ac(a2-3)Gal(b1-3)GlcNAc(b1-3)Gal(b1-3)GlcNAc
Summary of the method: as §1

[32] = biological target: Neu5Ac(a2-3)Gal(b1-3)GlcNAc(b1-3)GalNAc
Summary of the method: as §1

[33] = biological target: Neu5Ac(a2-3)Gal(b1-3)GlcNAc(b1-4)Gal(b1-4)Glc
Summary of the method: as §1

[34] = biological target: Neu5Ac(a2-3)Gal(b1-4)Glc
Summary of the method: as §1

[35] = biological target: Neu5Ac(a2-3)Gal(b1-4)GlcNAc(b1-2)Man
Summary of the method: as §1

[36] = biological target: Neu5Ac(a2-3)Gal(b1-4)GlcNAc(b1-6)GalNAc
Summary of the method: as §1

[37] = biological target: Neu5Ac(a2-6)Gal(b1-4)Glc
Summary of the method: as §1

[38] = biological target: Neu5Ac(a2-6)Gal(b1-4)GlcNAc(b1-2)Man(a1-6)Man(b1-4)GlcNAc(b1-4)GlcNAc
Summary of the method: as §1

[39] = biological target: Neu5Ac(a2-6)Gal(b1-4)GlcNAc(b1-2)Man(a1-6)[GlcNAc(b1-2)Man(a1-3)]Man(b1-4)GlcNAc(b1-4)GlcNAc
Summary of the method: as §1

[40] = biological target: Neu5Ac(a2-6)Gal(b1-4)GlcNAc(b1-3)[Neu5Ac(a2-6)Gal(b1-4)GlcNAc(b1-6)]GalNAc
Summary of the method: as §1

[41] = biological target: Neu5Ac(a2-8)Neu5Ac(a2-8)Neu5Ac(a2-3)[GalNAc(b1-4)]Gal(b1-4)Glc
Summary of the method: as §1

[42] = biological target: Neu5Gc(a2-3)Gal(b1-4)[Fuc(a1-3)]GlcNAc
Summary of the method: as §1

[43] = biological target: Neu5Gc(a2-6)Gal(b1-4)GlcNAc
Summary of the method: as §1

[44] = biological target: Neu5Gc(a2-8)Neu5Gc(a2-3)Gal(b1-4)GlcNAc
Summary of the method: as §1

B1: GroEL (Clostridium difficile), Q18CT5 (protein)
chain: MAKEIKFSEETRRALEAGVNKLADTVKVTLGPKGRNVILDKKFGSPLITNDGVTIAKEIELEDRFENMGAQLVKEVATKTNDVAGDGTTTATVLAQAIIREGLKNVTAGANPILLRKGIQKAVTVAVEELKNQSRIVETQEAISQVASISAGDEEVGKLIAEAMEIVGKDGVITVEESQTMNTELDAVEGMQFDRGFVSAYMVTDVDKMEAVLNDPYILITDKKISNIQELLPVLEQIVQQGKKLLIIAEDVEGEALSTLVVNKLRGTFDVVAVKAPGFGDRRKEMLQDIAILTGAQVISEELGYDLKEADLSMLGRASSVKVTKESTTIVDGSGDKKAIEDRVTQIKHQVEQTTSDFDREKLMERLAKLAGGVAVVKVGAATEVELKERKLRIEDALNATRAAVEEGIVAGGGTAFVSVIPAIGTLIESLEGEVKLGAQIVKKALEEPLRQIAINAGLEGAVIVQNVVNSEAETGFDALNEKYVNMIEAGIVDPTKVSRSALQNAASIASTFLTTEAAVADLPEKEDAGMPGMGGGMPGMM
[1]
  glycan array binding signal (z-score): -0.541
[2]
  glycan array binding signal (z-score): 3.73
[3]
  glycan array binding signal (z-score): 2.28
[4]
  glycan array binding signal (z-score): 0.143
[5]
  glycan array binding signal (z-score): -0.399
[6]
  glycan array binding signal (z-score): -0.924
[7]
  glycan array binding signal (z-score): 2.58
[8]
  glycan array binding signal (z-score): 0.083
[9]
  glycan array binding signal (z-score): -0.843
[10]
  glycan array binding signal (z-score): 3.31
[11]
  glycan array binding signal (z-score): 0.425
[12]
  glycan array binding signal (z-score): 0.454
[13]
  glycan array binding signal (z-score): 2.79
[14]
  glycan array binding signal (z-score): -1
[15]
  glycan array binding signal (z-score): 0.085
[16]
  glycan array binding signal (z-score): 3.44
[17]
  glycan array binding signal (z-score): 1.02
[18]
  glycan array binding signal (z-score): 2.77
[19]
  glycan array binding signal (z-score): -1.13
[20]
  glycan array binding signal (z-score): -0.517
[21]
  glycan array binding signal (z-score): 2.59
[22]
  glycan array binding signal (z-score): -0.243
[23]
  glycan array binding signal (z-score): 3.51
[24]
  glycan array binding signal (z-score): -0.674
[25]
  glycan array binding signal (z-score): 3.22
[26]
  glycan array binding signal (z-score): 0.659
[27]
  glycan array binding signal (z-score): 0.995
[28]
  glycan array binding signal (z-score): -0.786
[29]
  glycan array binding signal (z-score): 3.99
[30]
  glycan array binding signal (z-score): -0.056
[31]
  glycan array binding signal (z-score): -0.917
[32]
  glycan array binding signal (z-score): 0.139
[33]
  glycan array binding signal (z-score): 2.65
[34]
  glycan array binding signal (z-score): 0.753
[35]
  glycan array binding signal (z-score): 0.243
[36]
  glycan array binding signal (z-score): -0.601
[37]
  glycan array binding signal (z-score): 0.455
[38]
  glycan array binding signal (z-score): -0.426
[39]
  glycan array binding signal (z-score): -0.085
[40]
  glycan array binding signal (z-score): -1.37
[41]
  glycan array binding signal (z-score): -0.254
[42]
  glycan array binding signal (z-score): -0.437
[43]
  glycan array binding signal (z-score): 1.41
[44]
  glycan array binding signal (z-score): -0.482
